Compounds without any hit were thinned out: in the full panel of roughly 79,000, 15% have a hit. Unmarked numbers belong to inactive results. Active and inactive are the calls of the source. Rule as the data show it: active = growth inhibition above about 70%; inactive = the rest.

Experiment [1] can be described thus: NCI Yeast Anticancer Drug Screen. Data for the rad50 strain (AID 155).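 Also: 0% = growth of vehicle-only cultures of the same strain.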 The note with it: S. cerevisiae rad50 strain growth inhibition, active compounds read high. The essentials:
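Relative growth inhibition (compound vs vehicle) was measured in yeast with a defined repair-gene alteration.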

The nature of experiment [2]: NCI Yeast Anticancer Drug Screen. Data for the mec2-1 strain (AID 157). The note with it: S. cerevisiae mec2-1 strain, active compounds read high. The essentials: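 Readout is yeast growth inhibition, normalised to vehicle-treated controls, in the mec2-1 strain exposed to compound.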
Experiment [3] is described as follows: NCI Yeast Anticancer Drug Screen. Data for the sgs1 mgt1 strain (AID 161).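 Also: 0% = growth of cultures given vehicle only.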 The note with it: S. cerevisiae sgs1 mgt1 strain, active compounds read high. The essentials: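 Compounds are added to genetically altered yeast, and growth is compared with cultures given vehicle alone to give percent inhibition.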
The nature of experiment [4]: NCI Yeast Anticancer Drug Screen. Data for the cln2 rad14 strain (AID 165).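 Also: 0% = growth equal to vehicle treated cultures.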 The settings on record: S. cerevisiae cln2 rad14 strain, active compounds read high. The essentials:
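Relative to vehicle controls, growth inhibition of compound-treated cln2 rad14 yeast was recorded.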

Experiment [5] is described as follows: NCI Yeast Anticancer Drug Screen. Data for the bub3 strain (AID 167). The settings on record: S. cerevisiae bub3 mutant strain, active compounds read high. The essentials: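 Screening used yeast with an engineered genetic alteration affecting cell cycle control. Compound-exposed cultures were compared with vehicle cultures, and reduced growth was taken as inhibition.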

A short description of experiment [6]: NCI Yeast Anticancer Drug Screen. Data for the mlh1 rad18 strain (AID 175). The settings on record: S. cerevisiae mlh1 rad18 strain growth inhibition, active compounds read high. The essentials:
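Test agents were incubated with a yeast strain of defined genotype (DNA damage repair defect). Inhibition of growth was derived by comparison with vehicle-exposed cultures.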

Setting [7] is: at 5.0 µM (retest, dose inferred, filed as 0.5).
[8] abbreviates: at 50.0 µM (retest, dose inferred, filed as 5.0).

Take `Cc1cccc2cc3ccccc3cc12`: the growth inhibition in experiment [1] (setting [7]) is 29%; in experiment [1] (setting [8]) it was 99% (active); in experiment [1] (at 50.0 µM), 95.3% (active); in experiment [2] (setting [7]) it was 50%; in experiment [2] (setting [8]) it was 99% (active); in experiment [2] (at 50.0 µM) it was 97% (active). In addition, the growth inhibition was 43% in experiment [3] (setting [7]); 99% (active) in experiment [3] (setting [8]); 85.9% (active) in experiment [3] (at 50.0 µM); 58% in experiment [4] (setting [7]); 99% (active) in experiment [4] (setting [8]); 91.1% (active) in experiment [4] (at 50.0 µM). For the same compound, the growth inhibition is 68% in experiment [5] (setting [7]); 99% (active) in experiment [5] (setting [8]); 95.7% (active) in experiment [5] (at 50.0 µM); 70% (active) in experiment [6] (setting [7]); 99% (active) in experiment [6] (setting [8]); 96.9% (active) in experiment [6] (at 50.0 µM).
For `O=CNc1ccccc1.[Hg]`, the growth inhibition in experiment [1] (setting [7]) is 98% (active); in experiment [1] (setting [8]) it was 98% (active); in experiment [1] (at 50.0 µM) it was 99.7% (active); in experiment [2] (setting [7]), 99% (active); in experiment [2] (setting [8]), 99% (active); in experiment [2] (at 50.0 µM), 99.6% (active). The growth inhibition in experiment [3] (setting [7]) was 99% (active); in experiment [3] (setting [8]) it was 98% (active); in experiment [3] (at 50.0 µM) it was 99.4% (active); in experiment [4] (setting [7]), 99% (active); in experiment [4] (setting [8]), 98% (active); in experiment [4] (at 50.0 µM), 99.3% (active). The growth inhibition is 99% (active) in experiment [5] (setting [7]); 98% (active) in experiment [5] (setting [8]); 99.5% (active) in experiment [5] (at 50.0 µM); 98% (active) in experiment [6] (setting [7]); 98% (active) in experiment [6] (setting [8]); 99.4% (active) in experiment [6] (at 50.0 µM).
Take `c1ccc(P(CCP(c2ccccc2)c2ccccc2)CCP(c2ccccc2)c2ccccc2)cc1`: the growth inhibition in experiment [1] (setting [7]) is 98% (active); in experiment [1] (setting [8]), 98% (active); in experiment [1] (at 50.0 µM), 92.3% (active); in experiment [2] (setting [7]), 94% (active); in experiment [2] (setting [8]) it was 94% (active); in experiment [2] (at 50.0 µM), 93% (active). The growth inhibition in experiment [3] (setting [7]) was 92% (active); in experiment [3] (setting [8]) it was 92% (active); in experiment [3] (at 50.0 µM), 91% (active); in experiment [4] (setting [7]), 84% (active); in experiment [4] (setting [8]), 84% (active); in experiment [4] (at 50.0 µM), 5.95%. The growth inhibition in experiment [5] (setting [7]) is 96% (active); in experiment [5] (setting [8]) it was 96% (active); in experiment [5] (at 50.0 µM) it was 92.8% (active); in experiment [6] (setting [7]), 95% (active); in experiment [6] (setting [8]) it was 95% (active); in experiment [6] (at 50.0 µM) it was 91.8% (active).
With `COC(=O)C(Cl)(Br)CCl` (stereo not given), the growth inhibition in experiment [1] (setting [7]) is 13%; in experiment [1] (setting [8]), 85% (active); in experiment [1] (at 50.0 µM) it was 68.5%; in experiment [2] (setting [7]) it was 6%; in experiment [2] (setting [8]), 86% (active); in experiment [2] (at 50.0 µM), 79.7% (active). Besides, the growth inhibition in experiment [3] (setting [7]) is 4%; in experiment [3] (setting [8]), 49%; in experiment [3] (at 50.0 µM), 42.1%; in experiment [4] (setting [7]), 3%; in experiment [4] (setting [8]) it was 65%; in experiment [4] (at 50.0 µM), 12.3%. Also, the growth inhibition in experiment [5] (setting [7]) was 9%; in experiment [5] (setting [8]), 95% (active); in experiment [5] (at 50.0 µM) it was 43%; in experiment [6] (setting [7]) it was 8%; in experiment [6] (setting [8]), 81% (active); in experiment [6] (at 50.0 µM) it was 38.7%.
`O=S(=O)([O-])[O-].[OH3+].[OH3+].[OH3+].[Ru+2].c1ccccc1`: the growth inhibition in experiment [1] (setting [7]) was -39%; in experiment [1] (setting [8]), -9%; in experiment [1] (at 50.0 µM), 88.8% (active); in experiment [2] (setting [7]) it was -1%; in experiment [2] (setting [8]), -2%; in experiment [2] (at 50.0 µM) it was 92.2% (active). Further, the growth inhibition in experiment [3] (setting [7]) is -15%; in experiment [3] (setting [8]) it was 20%; in experiment [3] (at 50.0 µM), 90.5% (active); in experiment [4] (setting [7]), -9%; in experiment [4] (setting [8]) it was 15%; in experiment [4] (at 50.0 µM) it was 89.6% (active). Also, the growth inhibition in experiment [5] (setting [7]) was -11%; in experiment [5] (setting [8]), 42%; in experiment [5] (at 50.0 µM) it was 90.7% (active); in experiment [6] (setting [7]), -38%; in experiment [6] (setting [8]) it was 30%; in experiment [6] (at 50.0 µM), 87.5% (active).
For `CC(NCCN(C)C)C1CC2CCCCN2C1` (stereo not given), the growth inhibition in experiment [1] (setting [7]) was -8%; in experiment [1] (setting [8]), -30%; in experiment [1] (at 50.0 µM) it was 3.55%; in experiment [2] (setting [7]), -8%; in experiment [2] (setting [8]) it was -14%; in experiment [2] (at 50.0 µM), 11.9%. In addition, the growth inhibition in experiment [3] (setting [7]) was -13%; in experiment [3] (setting [8]), -28%; in experiment [3] (at 50.0 µM) it was 15.7%; in experiment [4] (setting [7]), -17%; in experiment [4] (setting [8]), -26%; in experiment [4] (at 50.0 µM) it was 41.1%. The growth inhibition in experiment [5] (setting [7]) is 3%; in experiment [5] (setting [8]), 1%; in experiment [5] (at 50.0 µM), 0.8%; in experiment [6] (setting [7]) it was -3%; in experiment [6] (setting [8]), 19%; in experiment [6] (at 50.0 µM), 33%.
For `CC(=O)OCC12CCC(C)=CC1OC1C3(O)N=C(C)OC3C2(C)C12CO2` (stereo not given), the growth inhibition is 35% in experiment [1] (setting [7]); 78% (active) in experiment [1] (setting [8]); 32.2% in experiment [1] (at 50.0 µM); 28% in experiment [2] (setting [7]); 55% in experiment [2] (setting [8]); 69% in experiment [2] (at 50.0 µM). The growth inhibition is 46% in experiment [3] (setting [7]); 76% (active) in experiment [3] (setting [8]); 41% in experiment [3] (at 50.0 µM); 38% in experiment [4] (setting [7]); 64% in experiment [4] (setting [8]); 56.3% in experiment [4] (at 50.0 µM). Besides, the growth inhibition in experiment [5] (setting [7]) was 18%; in experiment [5] (setting [8]) it was 69%; in experiment [5] (at 50.0 µM), 41.9%; in experiment [6] (setting [7]), 46%; in experiment [6] (setting [8]), 75% (active); in experiment [6] (at 50.0 µM), 18.4%.
As to `Oc1ccc(Br)cc1C1N(Cc2ccc(N(CCCl)CCCl)cc2Cl)CCCN1Cc1ccc(N(CCCl)CCCl)cc1Cl`, the growth inhibition in experiment [1] (setting [7]) is 69%; in experiment [1] (setting [8]) it was 98% (active); in experiment [1] (at 50.0 µM) it was 10.7%; in experiment [2] (setting [7]) it was 47%; in experiment [2] (setting [8]), 99% (active); in experiment [2] (at 50.0 µM), 63%. Besides, the growth inhibition in experiment [3] (setting [7]) is 54%; in experiment [3] (setting [8]), 99% (active); in experiment [3] (at 50.0 µM), 23.7%; in experiment [4] (setting [7]), 70% (active); in experiment [4] (setting [8]) it was 98% (active); in experiment [4] (at 50.0 µM), 8.95%. Moreover, the growth inhibition was 84% (active) in experiment [5] (setting [7]); 99% (active) in experiment [5] (setting [8]); 52% in experiment [5] (at 50.0 µM); 98% (active) in experiment [6] (setting [7]); 98% (active) in experiment [6] (setting [8]); 46.5% in experiment [6] (at 50.0 µM).
Take `CCC1(O)C(=O)OCc2c1cc1n(c2=O)Cc2cc3ccc(C#N)cc3nc2-1` (stereo not given): the growth inhibition in experiment [1] (setting [7]) is 71% (active); in experiment [1] (setting [8]), 57%; in experiment [1] (at 50.0 µM), 51%; in experiment [2] (setting [7]), 11%; in experiment [2] (setting [8]), -6%; in experiment [2] (at 50.0 µM), -20.8%. The growth inhibition in experiment [3] (setting [7]) is 11%; in experiment [3] (setting [8]), -132%; in experiment [3] (at 50.0 µM), -30.6%; in experiment [4] (setting [7]), 10%; in experiment [4] (setting [8]), -5%; in experiment [4] (at 50.0 µM), -16.7%. For the same compound, the growth inhibition in experiment [5] (setting [7]) is -6%; in experiment [5] (setting [8]) it was -63%; in experiment [5] (at 50.0 µM) it was -4.05%; in experiment [6] (setting [7]) it was 10%; in experiment [6] (setting [8]), -9%; in experiment [6] (at 50.0 µM), -15.6%.
Regarding `CCC[CH2][Sn]([CH2]CCC)([S]C#N)[S]C#N`, the growth inhibition is 95% (active) in experiment [1] (setting [7]); 97% (active) in experiment [1] (setting [8]); 89.3% (active) in experiment [1] (at 50.0 µM); 96% (active) in experiment [2] (setting [7]); 97% (active) in experiment [2] (setting [8]); 91% (active) in experiment [2] (at 50.0 µM). Moreover, the growth inhibition is 93% (active) in experiment [3] (setting [7]); 97% (active) in experiment [3] (setting [8]); 90.5% (active) in experiment [3] (at 50.0 µM); 93% (active) in experiment [4] (setting [7]); 97% (active) in experiment [4] (setting [8]); 86% (active) in experiment [4] (at 50.0 µM). Also, the growth inhibition in experiment [5] (setting [7]) was 96% (active); in experiment [5] (setting [8]), 96% (active); in experiment [5] (at 50.0 µM) it was 89.1% (active); in experiment [6] (setting [7]), 97% (active); in experiment [6] (setting [8]), 97% (active); in experiment [6] (at 50.0 µM) it was 88% (active).

Source of the values: PubChem BioAssay (NCI).
